According to PubChem BioAssay (EPA / NIEHS):
“And” between values parts separate entries of the source, which are not always exact repeats. Identical values can stand only once. A structure can be active in one record and inactive in another. The source made the active and inactive calls. How the source made its calls: active means hit-call score of the fitted dose curve at least 0.9, where 1 is the maximum; inactive means score below 0.9.

Assay: APR_HepG2_CellCycleArrest_24hr: Apredica 24-hour HepG2 Assay for Cell Cycle Arrest (AID 2282905);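 further: cell cycle arrest scored as ratio of 2N to 4N nuclear DNA content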
Details: imaging, actives raise or lower the signal
Method: APR_HepG2_24hr is a cell-based, multiplexed-readout assay that uses HepG2, a human liver cell line, with measurements taken at 24 hours after chemical dosing in a 384-well plate.APR_HepG2_CellCycleArrest_24hr is one of 10 assay component(s) measured or calculated from the APR_HepG2_24hr assay. It is designed to make measurements of cell phenotype, a form of morphology reporter, as detected with fluorescence intensity signals by HCS Fluorescent Imaging technology.Data from the assay component APR_HepG2_CellCycleArrest_24hr was analyzed into 1 assay endpoint. This assay endpoint, APR_HepG2_CellCycleArrest_24hr, was analyzed with bidirectional fitting relative to DMSO as the negative control and baseline of activity. Using a type of morphology reporter, measures of all nuclear dna for gain or loss-of-signal activity can be used to understand the signaling at the pathway-level as they relate to the gene . Furthermore, this assay endpoint can be referred to as a primary readout, because this assay has produced multiple assay endpoints where this one serves a signaling function. To generalize the intended target to other relatable targets, this assay endpoint is annotated to the cell cycle intended target family, where the subfamily is arrest.
Cells were treated with dimethyl sulfoxide (DMSO) as a solvent control at a final concentration of 0.5% v/v or with compounds in DMSO with a resulting final DMSO concentration of 0.5% v/v. Compound treatment was done at concentrations of 0.39, 0.78, 1.56, 3.12, 6.24, 12.5, 25, 50, 100, and 200 uM in duplicate on each plate. Cells were treated with compounds for 1, 24, or 72 hr. Carbonyl […] m-chloro-phenylhydrazone (CCCP) and taxol were used as positive controls for mitochondrial function and cytoskeletal stability, respectively; DMSO served as the negative control for this experiment. Cells were fixed by the direct addition of 50 uL formaldehyde in Hank's Balanced Salt Solution (HBSS) to a final concentration of 3.7%. After incubation in the fixation medium for 30 min at room temperature (293-298 K), cells were rinsed twice with HBSS and treated with cell permeabilization buffer (16 uL of 0.5% Triton X-100) for 10 min at room temperature (293-298 K) before labeling. For mitochondrial membrane potential and mitochondrial measurements, pre-fixed cells were incubated with 50 uL of MitoTracker Red CMXRos (Invitrogen) at a concentration of 250 nM for 30 min before fixation. In the remaining cases, post-fixed cells were labeled by incubation with a multiplexed mixture of primary antibodies in HBSS for 60 min at room temperature (293-298 K) to detect immunoreactivity of c-Jun (1:500), phospho-histone H3 (1:100), phospho-histone H2A.x (1:200), p53 (1:400), alpha-tubulin (1:200) and Hoechst 33342 (2 ug/mL). Cells were labeled for multiplexed imaging on two separate plates: a) Hoechst 33342, MitoTracker Red, phospho-histone H3, and alpha-tubulin, and b) Hoechst 33342, phospho-histone H2A.x, and c-Jun. A final rinse with HBSS (50 uL) was performed before analysis. The primary and secondary antibodies for the proteins were phospho-histone H3 (rabbit anti-phospho-histone H3 and FITC-donkey anti-rabbit IgG), phospho-histone H2A.x (mouse anti-phospho-histone H2A.x and FITC-donkey anti-mouse IgG), c-Jun (rabbit anti-phospho-c-Jun and Cy3-donkey anti-rabbit IgG), p53 (sheep anti-p53 and Cy5-donkey anti-sheep IgG), alpha-tubulin (mouse anti-alpha-tubulin and Cy5-donkey anti-mouse IgG). These antibodies are available as the CellCiphr HepG2 assay kit (Millipore).Digital images of each well were captured using a Cellomics ArrayScan VTI (Thermo Scientific Cellomics) (0.8 NA objective, 0.63x optical coupler, and XF-93 filter set) at 20x magnification. The images were acquired using the autofocus feature of the ArrayScan instrument, which entails the following steps. First, the camera focuses on channel 1 (Hoechst 33342), where nuclei are identified. Second, a Z offset of 1 um is used for capturing mitochondria (MitoTracker Red). […]

SMILES	outcome	AC50
CCCCC(CC)CN1C(=O)C2C3C=CC(C3)C2C1=O (stereo not given)	inactive	–
COc1c(Cl)ccc(Cl)c1C(=O)O	inactive	–
CCCCCCC(C)OC(=O)COc1nc(F)c(Cl)c(N)c1Cl (stereo not given)	inactive	–
S=C(S)NCCNC(=S)S.[Mn+2].[S-]C([S-])=NCCN=C([S-])[S-].[Zn+2]	inactive	50.8 µM (active) and 53.7 µM (active)
CCOC(=O)C(C)Oc1ccc(Oc2cnc3cc(Cl)ccc3n2)cc1 (stereo not given)	inactive	–
C#CCOC(=O)[C@@H](C)Oc1ccc(Oc2ncc(Cl)cc2F)cc1	inactive	–
CCCOC(=O)NCCCN(C)C	inactive	–
CCCN(CCC)c1c([N+](=O)[O-])cc(C(F)(F)F)c(N)c1[N+](=O)[O-]	inactive	–
CCOC(=O)NCCOc1ccc(Oc2ccccc2)cc1	inactive	–
CC(=O)S[C@@H]1CC2=CC(=O)CC[C@]2(C)[C@H]2CC[C@@]3(C)[C@@H](CC[C@@]34CCC(=O)O4)[C@H]12	–	37.4 µM (active)
CN(C)C(=O)Nc1ccc(Cl)c(Cl)c1	inactive	–
CC(=O)[C@H]1CC[C@H]2[C@@H]3CCC4=CC(=O)CC[C@]4(C)[C@H]3CC[C@]12C	–	169 µM (active)
O=C(c1ccc(O)cc1O)c1ccc(O)cc1O	inactive	–
COC(=O)c1ccc(I)cc1S(=O)(=O)NC(=O)Nc1nc(C)nc(OC)n1	inactive	–
N[C@@H](Cc1cc(I)c(Oc2ccc(O)c(I)c2)c(I)c1)C(=O)O	inactive	–
CCSC(=O)N(CC(C)C)CC(C)C	inactive	–
S=C([S-])NCCNC(=S)[S-].[Mn+2]	inactive	–
COC(=O)c1c(Cl)nn(C)c1S(=O)(=O)NC(=O)Nc1nc(OC)cc(OC)n1	inactive	–
C[C@]12C[C@H](O)[C@H]3[C@@H](CCC4=CC(=O)CC[C@@]43C)[C@@H]1CC[C@@H]2C(=O)CO	–	114 µM (active)
CCCCOC(=O)C(C)Oc1ccc(Oc2ccc(C(F)(F)F)cn2)cc1 (stereo not given)	inactive	–

SMILES	outcome	AC50
c1ccc2[nH]c(-c3cscn3)nc2c1	inactive	–
O=C(O)c1ccccc1	inactive	–
OB(O)O	inactive	–
O=C(c1ccccc1)C1CCCCC1	inactive	–
C[C@]12CC[C@@H]3c4ccc(O)cc4C[C@@H](CCCCCCCCCS(=O)CCCC(F)(F)C(F)(F)F)[C@H]3[C@@H]1CC[C@@H]2O (stereo not given in full)	inactive	–
Oc1ccc(C(c2ccc(O)cc2)C(Cl)(Cl)Cl)cc1	inactive	–
CCOC(=O)[C@H](C)Oc1ccc(Oc2nc3ccc(Cl)cc3o2)cc1	inactive	–
CCCCC(CC)COC(=O)c1ccccc1C(=O)O (stereo not given)	inactive	–
CSC(=O)c1cccc2nnsc12	inactive	–
CCOC(=O)COc1cc(-n2ncc(C(F)(F)F)c(C)c2=O)c(F)cc1Cl	inactive	–
CCCOC(=O)c1ccc(C(=O)OCCC)nc1	inactive	–
CCC(C)OC(=O)N1CCCCC1CCO (stereo not given)	inactive	–
N#CSCSc1nc2ccccc2s1	–	29.6 µM (active)
Cc1nn(C)c(Oc2ccccc2)c1C=NOCc1ccc(C(=O)OC(C)(C)C)cc1	–	29.9 µM (active)
CC(C)(c1ccc(O)cc1)c1ccc(O)cc1	inactive	–
CC(C)(C)[C@@H](O)[C@@H](Cc1ccc(Cl)cc1)n1cncn1	inactive	–
CCN(Cc1c(F)cccc1Cl)c1c([N+](=O)[O-])cc(C(F)(F)F)cc1[N+](=O)[O-]	inactive	–
CCC(O)=C1C(=O)CC(C(=O)O)CC1=O (stereo not given)	inactive	–
CCNc1nc(N)nc(Cl)n1	inactive	–
